KCNQ2 inh = inhibitors of rat KCNQ2 potassium channel; AID 2156; O88943; 1.1% of 310,000 active; CHO-K1 KCNQ2, FluxOR thallium flux, 20 min; active compounds read low; B-score at 10 µM;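 active = fluorescence ratio B-score at most minus 3 library SDs, with starting brightness B-score within 2 library SDs, cut at about -5.5 in these data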
Target sequence (O88943 whole entry, looked up): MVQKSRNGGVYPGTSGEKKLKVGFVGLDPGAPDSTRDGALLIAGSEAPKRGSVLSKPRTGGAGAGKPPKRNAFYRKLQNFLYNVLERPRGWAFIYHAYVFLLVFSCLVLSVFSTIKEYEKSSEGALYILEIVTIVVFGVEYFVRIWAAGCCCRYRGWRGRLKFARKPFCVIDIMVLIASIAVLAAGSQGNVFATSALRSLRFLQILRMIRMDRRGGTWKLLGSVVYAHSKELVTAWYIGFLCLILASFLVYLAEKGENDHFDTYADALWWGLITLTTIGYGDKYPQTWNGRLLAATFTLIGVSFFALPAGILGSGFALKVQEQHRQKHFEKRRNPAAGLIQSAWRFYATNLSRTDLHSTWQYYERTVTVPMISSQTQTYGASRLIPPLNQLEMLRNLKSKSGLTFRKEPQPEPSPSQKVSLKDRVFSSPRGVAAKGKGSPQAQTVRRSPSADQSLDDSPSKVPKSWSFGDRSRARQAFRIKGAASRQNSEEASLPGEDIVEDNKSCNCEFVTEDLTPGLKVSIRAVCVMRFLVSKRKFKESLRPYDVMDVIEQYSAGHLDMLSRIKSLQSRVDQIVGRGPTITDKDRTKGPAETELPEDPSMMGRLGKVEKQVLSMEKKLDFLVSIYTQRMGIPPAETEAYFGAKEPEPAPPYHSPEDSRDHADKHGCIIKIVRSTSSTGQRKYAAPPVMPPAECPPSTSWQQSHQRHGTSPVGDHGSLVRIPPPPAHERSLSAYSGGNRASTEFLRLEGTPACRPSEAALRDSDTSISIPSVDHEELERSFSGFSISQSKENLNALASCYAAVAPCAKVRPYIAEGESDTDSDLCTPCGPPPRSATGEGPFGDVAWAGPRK
KCNQ2 pot = KCNQ2 (rat) channel potentiation. O88943. CHO-K1 KCNQ2, FluxOR thallium flux fluorescence; active compounds read high. B-score at 10 µM. 0.54% of 310,000 active. AID 2239;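 active = fluorescence ratio B-score at least 3 SD of library B-scores, with initial fluorescence B-score within 3 of them, cut at about 5.3 in these data; same plate scores as AID 2156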;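 note: B-score of peak minus minimum over baseline fluorescence ratio after K+ and Tl+ stimulus; positive B-score means potentiation of KCNQ2 with more thallium influx and brighter signal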
Each line names hits and unclear results; the compound was inactive in the other large screens. Sampled rows, rich in hits. Any-hit rate of the full collection: about 1.6%.

CCn1c(SCc2ccccc2Cl)nc2ccccc21	KCNQ2 inh -6.6
Cc1ccc2c(c1)N(S(=O)(=O)c1ccc(F)cc1)C(C(C)(C)C)CO2 (configuration not stated)	KCNQ2 inh -6.9
Cc1cc2c(c(=O)o1)C(c1ccc([N+](=O)[O-])o1)C(C#N)=C(N)O2 (configuration not stated)	KCNQ2 pot 7.7
CC[C@H](NC(=O)c1c(C)c(-c2ccccc2)nc2ccccc12)c1ccccc1	KCNQ2 inh -10.6
CC(=O)N/N=c1\sc2ccccc2n1C	none
Cc1ccc(-n2ncc(-c3nn[nH]n3)c2N)cc1	none
CCOC(=O)N(NC(=O)C(O)(c1ccccc1)c1ccccc1)c1ccccc1	KCNQ2 inh -6.1
Cc1ccc(CNC(=O)CCS(=O)(=O)c2ccc3c(c2)CC(C)N3C(=O)C2CC2)cc1 (configuration not stated)	none (no result: KCNQ2 pot)
COCC(=O)N1CCN(c2nc3ccccc3o2)CC1	none
Oc1ccc(CN2CCCCC2)c2cccnc12	none
Cc1ccc(S(=O)(=O)c2ccc([N+](=O)[O-])cn2)cc1	KCNQ2 inh -5.97
Cc1cccc(OC(C)C(=O)Nc2ccc(N3CCCCC3)cc2)c1 (configuration not stated)	none (no result: KCNQ2 pot)
Cc1cc(NC(=O)CSc2nnc(CNC(=O)c3ccccc3)o2)no1	none (no result: KCNQ2 pot)
COc1ccccc1-c1cc(C(=O)N2CCN(c3ccccc3)CC2)no1	none (no result: KCNQ2 pot)
CN(/N=C/c1ccc(O)cc1O)c1ncc(C(F)(F)F)cc1Cl	none (no result: KCNQ2 pot)
COC(=O)c1cn(C(=O)c2cc(Br)ccc2Cl)c2ccccc12	KCNQ2 inh -6.1
Cc1ccc(C(CC(=O)c2ccc(Cl)cc2)C(=O)O)cc1 (configuration not stated)	none (no result: KCNQ2 pot)
CC(=O)NCC(=O)OCC(=O)c1ccc(C)c(C)c1	none (no result: KCNQ2 pot)
COc1ccc(-c2cc(=O)c3cc(OC)ccc3o2)cc1	none
CCOC(=O)c1c(NC(=O)C(Sc2ccccc2)c2ccccc2)sc(C(N)=O)c1C (configuration not stated)	none (no result: KCNQ2 pot)
CCCc1nc(SCC(=O)c2ccc(F)cc2)c2ccccc2n1	none
Cc1cccc(C(=O)NC2CCN(CC(=O)NCc3ccccc3F)CC2)c1	none (no result: KCNQ2 pot)
O=C(CN1C(=O)C2CC=CCC2C1=O)Nc1nc2ccc(F)cc2s1 (configuration not stated)	KCNQ2 inh -6.73
COc1ccc(-c2csc(C3=C(O)CN(C(C)C)C3=N)n2)cc1OC	none
CCOc1ccccc1-c1ccc(C(=O)NCc2ccccc2)o1	KCNQ2 inh -5.8
CN(C)S(=O)(=O)c1ccc(NC(=O)CN2CCC(Cc3ccccc3)CC2)cc1	none
Cc1cc(C(=O)NC2CC(C)(C)Cc3c2cnn3-c2ccccc2C)c(C)o1 (configuration not stated)	KCNQ2 inh -5.7
COCCn1c(SCc2nnc(-c3ccccc3)o2)nc2sc3c(c2c1=O)CCC3	KCNQ2 inh -6.6
CC1(CCBr)C(=O)N(c2ccccc2)c2ccccc21 (configuration not stated)	none (no result: KCNQ2 pot)
C/C(N)=C(/C#N)C(=O)CSc1nc2scc(-c3ccccc3)c2c(=O)n1C	none
O=c1c2c3nc4ccccc4nc3n(/N=C/c3ccco3)c2ncn1CCC1=CCCCC1	KCNQ2 inh -6.6
COc1cccc(NS(=O)(=O)NC(=O)c2cn(C)c3ccccc23)c1	none (no result: KCNQ2 pot)
CC(C(=O)Nc1ccccc1Br)N1c2cccc3cccc(c23)S1(=O)=O (configuration not stated)	none (no result: KCNQ2 pot)
COc1ccc(-c2sc3ccc(N4CCOCC4)cc3c2-c2ccc(OC)c(F)c2)cc1	none (no result: KCNQ2 pot)
COc1ccc(NC(=S)NCCc2ccccc2)c(C)c1	none (no result: KCNQ2 pot)
COC(=O)C(Cc1ccccc1)NC(=O)COc1ccc(C(C)(C)C)cc1 (configuration not stated)	KCNQ2 inh -5.6
Cc1cccc(C)c1OCc1cc(C(=O)N2CCCCCCC2)no1	KCNQ2 inh -6.55
COc1cc(O)cc2c1[C@@H]1Oc3c(ccc(O)c3CC=C(C)C)[C@@H]1CO2	KCNQ2 inh -6.46
CCNc1nc(SC(C)C(=O)Nc2ccccc2)nc(N2CCOCC2)n1 (configuration not stated)	none
O=C1c2cccc3c([N+](=O)[O-])ccc(c23)C(=O)N1c1ccc(Cl)cn1	KCNQ2 inh -7
Cc1cc(C)c(NC(=O)CCCCCNC2CCCCC2)c(C)c1	none (no result: KCNQ2 pot)
COc1cccc(CN(C)C(=O)c2cc(COc3ccc4ncccc4c3)on2)c1	KCNQ2 inh -7.5
N=c1c2c(-c3ccccc3)c(-c3ccccc3)n(Cc3ccco3)c2ncn1CCCN1CCOCC1	none (no result: KCNQ2 pot)
COc1ccc(C)cc1NC(=O)C(OC(=O)CNC(=O)c1ccc(Br)cc1)c1ccccc1 (configuration not stated)	none (no result: KCNQ2 pot)
C=CCn1c(O)c2ccc(C(=O)N=NC(=O)COc3ccccc3F)cc2c1O	none
Cc1cccnc1CCNCc1c(C(=O)N2C[C@@H](C)O[C@@H](C)C2)nc2ccc(Cl)cn12	none (no result: KCNQ2 pot)
O=C(CSc1ccsc1[N+](=O)[O-])Nc1cc(F)ccc1F	none (no result: KCNQ2 pot)
Cc1ccc(NC(=S)N(CCN2CCOCC2)Cc2cc3cc4c(cc3[nH]c2=O)OCO4)cc1	none (no result: KCNQ2 pot)
O=C(CN1C(=O)NC2(CCc3ccccc32)C1=O)c1c[nH]c2ccccc12 (configuration not stated)	none (no result: KCNQ2 pot)
CC(C)NC(=O)CSc1nc2ccccc2n1CC(=O)N(C(C)C)C(C)C	none
CCCCN(Cc1ccc(C(=O)N[C@H](C(=O)O)C(C)C)cc1)C(=O)C(c1ccccc1)c1ccccc1	none (no result: KCNQ2 pot)
COc1ccccc1OCCCCOc1ccccc1C(C)=O	none
O=C(NCCCN1CCOCC1)c1ccccc1N1C(=O)[C@@H]2Cc3c([nH]c4ccccc34)C(c3cccc(Cl)c3)N2C1=O (some centres not stated)	KCNQ2 inh -5.63
CS(=O)(=O)c1ccccc1C(=O)N(CCC1=CCCCC1)c1c(N)n(Cc2ccccc2)c(=O)[nH]c1=O	none (no result: KCNQ2 pot)
CCC(C)N1CCN(S(=O)(=O)Cc2ccccc2)CC1 (configuration not stated)	none
CC(=O)N1CCCc2cc(S(=O)(=O)N3CCCC(C)C3)ccc21 (configuration not stated)	none (no result: KCNQ2 pot)
COc1ccc(S(=O)(=O)N2CCN(c3ccc(C)cc3C)CC2)cc1OC	none (no result: KCNQ2 pot)
Cc1cc2ncn(-c3ncnc4sc5c(c34)CCC(C)C5)c2cc1C (configuration not stated)	KCNQ2 inh -5.9
CCOc1ccc(S(=O)(=O)N2CCN(c3ccc(C)cc3C)CC2)cc1	KCNQ2 inh -7
O=C(CSc1ncn[nH]1)N1N=C2/C(=C/c3ccccc3)CCCC2C1c1ccccc1 (configuration not stated)	KCNQ2 inh -5.7
Cn1c(SCc2ccccc2Cl)nc2ccccc21	none (no result: KCNQ2 pot)
CCc1ccc(Sc2cc(C(=O)NCCN3CCOCC3)c3ccccc3n2)cc1	KCNQ2 inh -5.7
O=c1[nH]c2cc3c(cc2cc1C(c1nnnn1C1CCCC1)N1CCSCC1)OCCO3 (configuration not stated)	none
CCn1c(C)cc(O)c(C(=O)Nc2cccc(Cl)c2)c1=O	none
OC(c1ccc(F)cc1)(C1CCCCC1)C(CN1CCOCC1)c1ccccc1 (configuration not stated)	KCNQ2 inh -5.7
CCN(CC)CCOc1ccc(/C(=C(\Cl)c2ccccc2)c2ccccc2)cc1	KCNQ2 inh -7.6
COc1ccc(N2C(=O)CSC(c3ccccc3)C2=O)cc1 (configuration not stated)	none (no result: KCNQ2 pot)
Cc1cc(Cl)c(OCCCNC2CCCC2)c(Br)c1	none
COc1ccc(NC(=S)N(CCCOC(C)C)C2CCN(C(C)=O)CC2)cc1Cl	none
